In PubChem BioAssay (NCI) one finds growth data, which are given here for 27 molecules.

About 83,000 compounds went through this panel and 20% of them were active in at least one assay; those are over-represented in the sample as a whole.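 Values shown are percent growth following 48 h exposure of cells in 96-well plates to a single concentration of compound; below 10 was considered active.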 A number with no mark means an inactive call. Calls of active or inactive are those of the source.

Experiment in all cases: NCI-60 one-dose screen, 48 h (100 = growth as untreated, 0 = no growth, -100 = all killed)
Holding throughout (settings): 10 µM unless noted

Test [1] relates to NCI-H23 lung.
Test [2] relates to NCI-H226 lung.
In test [3] the test system is NCI-H322M lung.
Test [4] has as its system HOP-62 NSCLC.
Test [5] concerns NCI-H460 lung.
The test system of test [6] is HOP-92 NSCLC.
Test [7] concerns NCI-H522 lung.
The subject of test [8] is A549/ATCC NSCLC.
The test system of test [9] is 786-0 renal.
The test system of test [10] is COLO 205 colon.

`C=CC(=O)Nc1ccc(C(=O)/C=C/c2ccc(N(C)C)cc2)c(O)c1`: the growth is 4.7% (active) in test [1]; 28.6% in test [2]; 41.1% in [3]; 10.1% in test [4]; 0.849% (active) in test [5]; 45.8% in test [6]. Further, the growth in [7] is -67.5% (active); in [8] it was 12.8%; in test [9], -1.73% (active); in [10], -59.6% (active).
As for `CC1=NN(C2=NC(=O)C(CC(=O)Nc3ccccc3C(F)(F)F)S2)C(c2ccc(N(C)C)cc2)C1` (stereo not given), the growth was 72.6% in [1]; 53.1% in test [2]; 76.1% in [3]; 78.3% in test [4]; 39.6% in test [5]; 7.13% (active) in [6]. Moreover, the growth in [7] is 33.1%; in test [8] it was 38.2%; in [9], 61.4%; in [10] it was 63.5%.
Take `COc1cc(C2CC(c3cc(OC)c(OC)c(OC)c3)=Nc3c(N)nc(N)nc3N2)ccc1Oc1nc(Nc2ccc(F)cc2)nc(N(C)C)n1` (stereo not given): the growth was 89.8% in test [1]; 106% in [2]; 94.4% in test [3]; 99.9% in test [4]; 42.8% in test [5]; 38.1% in test [6]. The growth is 56.8% in [7], 52.9% in [8], 36.6% in [9] and 73.9% in test [10].
With `Cc1ccc(C(=O)Nc2cccc(C(=O)NC(=S)Nc3ccc(S(N)(=O)=O)cc3)c2)cc1`, the growth was 76.9% in test [1]; 67.5% in test [2]; 87.3% in test [3]; 74.9% in test [4]; 77.8% in [5]; 67.5% in test [6]. Further, the growth in test [7] was 48.6%; in test [8] it was 74.7%; in test [9], 81.7%; in test [10], 98.4%.
`CC1=C(C)C(=O)C(NCCN2CCOCC2)=C(Br)C1=O`: the growth is -0.608% (active) in test [1]; 67.1% in test [2]; 91.5% in [3]; 87.2% in test [4]; 98% in test [5]; 38.7% in [6]. The growth in [7] is -18.4% (active); in test [8], 87.6%; in [9], 100%; in test [10], 130%.
On to `O=C(N/N=C/c1ccc(Cl)o1)c1[nH]c2ccc(Br)cc2c1-c1ccccc1`, for which the growth was -29.7% (active) in [1]; -42.1% (active) in [2]; 26.3% in test [3]; -48.3% (active) in test [4]; -70.8% (active) in test [5]; 9.01% (active) in test [6]. Moreover, the growth was -59.8% (active) in test [7], -23.2% (active) in [8], -57.7% (active) in [9] and -39.9% (active) in test [10].
Regarding `COc1ccc2[nH]c(O)c(N=Nc3nc(-c4ccccc4)cs3)c2c1`, the growth was 23.9% in [1]; 11.2% in test [2]; 26.5% in [3]; 21.3% in test [4]; 12.3% in test [5]; -8.09% (active) in [6]. Also, the growth was 8.94% (active) in test [7], 2.49% (active) in [8], -44.8% (active) in test [9] and 30% in test [10].
Consider `COc1ccc2[nH]cc(-c3cc4nc(-c5cn(C)c6ncccc56)cc(N)n4n3)c2c1`, for which the growth in [1] is 13.9%; in [2], 92.6%; in test [3], 37.1%; in test [4], 19.8%; in test [5], -58.3% (active); in test [6], -45.7% (active). For the same molecule, the growth in test [7] was -58.7% (active); in test [8] it was -25.9% (active); in test [9] it was -90.3% (active); in test [10], -49.9% (active).
In the case of `COc1ccc(-c2cc(-c3ccccc3)c(C#N)c(=O)[nH]2)cc1S(N)(=O)=O`, the growth in test [1] was 106%; in [2], 103%; in [3], 113%; in test [4], 97.6%; in test [5], 104%; in [6], 110%. Moreover, the growth in [7] was 93.3%; in test [8], 98.7%; in test [9] it was 94.7%; in test [10], 118%.
In the case of `CCCn1c(NC(=O)c2cccc(C(N)=O)c2)nc2cc(CN3CCCCC3)ccc21`, the growth in test [1] was 88.1%; in [2], 101%; in test [3] it was 92%; in test [4], 95.8%; in test [5] it was 101%; in [6], 84.8%. For the same molecule, the growth is 83.1% in test [7], 95.7% in test [8], 9.97% (active) in [9] and 88.7% in test [10].
For `C[C@@H](Nc1c(C#N)cnc2ccc(-c3cnc4[nH]ncc4c3)cc12)c1ccccc1`, the growth in [1] was 21%; in test [2], -1.92% (active); in test [3], -2.29% (active); in [4], 35.4%; in test [5], 15.4%; in [6], -11.3% (active). Besides, the growth in [7] was 13.1%; in [8], 5.68% (active); in [9], 11%; in test [10], 84.2%.
Consider `Cc1cc(C(NC(=O)CCCCCNc2cccc3c2C(=O)N(C2CCC(=O)CC2=O)C3=O)c2cccc(N(C)C)c2)c(O)c2ncccc12` (stereo not given), for which the growth is 24% in test [1]; -1.45% (active) in [2]; 13.7% in test [3]; -22.6% (active) in test [4]; 5.72% (active) in [5]; -10.4% (active) in test [6]. The growth in [7] is 13%; in [8], 11.7%; in [9] it was 2.23% (active); in [10], 7.54% (active).
Turning to `O=C(Cc1c(-c2cccc([N+](=O)[O-])c2)n(-c2ncnc3c2c(-c2ccccc2)c(-c2ccccc2)n3Cc2ccccc2)[nH]c1=O)c1ccc(Cl)c(Cl)c1`, the growth is 16.1% in test [1]; 39% in test [2]; 79.1% in test [3]; 44.9% in test [4]; 33.9% in test [5]; -2.08% (active) in test [6]. Further, the growth in test [7] was 7.22% (active); in test [8], 45%; in test [9], 63.4%; in test [10], 60.2%.
As for `COc1ccc2[nH]c(=O)c(CSc3ccccc3Nc3nccc(-c4ccc(Cl)cc4)n3)cc2c1`, the growth in [1] was 43.2%; in test [2], 45.7%; in test [3], 69.5%; in test [4], 69.2%; in test [5], 33.3%; in test [6], 36.6%. The growth in test [7] was 4.52% (active); in test [8] it was 52.5%; in test [9], 43.4%; in test [10], 61.8%.
As to `CCCSc1nnc(-c2sc3nc4ccccc4n3c2C)o1`, the growth in test [1] was 111%; in [2] it was 106%; in test [3], 102%; in [4] it was 132%; in [5] it was 103%; in [6], 101%. Besides, the growth in test [7] is 100%; in test [8] it was 99.8%; in test [9], 81.5%; in test [10], 131%.
Regarding `COc1ccc2oc(=O)c(-c3csc(N/N=C(\C)c4cc(OC)c(OC)c(OC)c4)n3)cc2c1`, the growth is 84% in test [1]; 89.7% in test [2]; 96.8% in test [3]; 109% in test [4]; 79.1% in test [5]; 96.8% in test [6]. Besides, the growth in [7] is 85.8%; in test [8] it was 101%; in [9], 90.5%; in [10], 99.8%.
Turning to `COc1ccc(C(=O)/C=C/c2ccc3c(c2)OCCO3)cc1S(N)(=O)=O`, the growth in test [1] is 73%; in test [2], 116%; in test [3], 84.6%; in [4], 29.7%; in [5], 68.3%; in [6] it was 94.5%. Moreover, the growth in [7] is 43.8%; in test [8] it was 47.6%; in [9] it was 76.5%; in test [10], 91.9%.
On to `ClC(Cn1ncc2c(Nc3cccc(Br)c3)nc(SCCN3CCOCC3)nc21)c1ccc(Br)cc1` (stereo not given), for which the growth in test [1] is -20.2% (active); in [2], 32.2%; in [3] it was 47.5%; in [4], -12.9% (active); in test [5], 27.6%; in test [6] it was -18.9% (active). The growth is 13.9% in [7], 15.7% in test [8], -66.5% (active) in [9] and -79.2% (active) in test [10].
For the molecule `COc1ccc(-c2cc(C)nc3[nH]c(=O)sc23)cc1`, the growth in [1] is 74.3%; in [2] it was 36.3%; in test [3], 68.4%; in test [4] it was 44.9%; in [5], 52.4%; in test [6], 16.3%. The growth was 61.8% in test [7], 52.8% in test [8], 0.453% (active) in [9] and 119% in test [10].
`COc1cc(CNC(=O)[C@]23CCC(C)(C)CC2C2=CCC4[C@@]5(C)CCC(OC(C)=O)C(C)(C)C5CC[C@@]4(C)[C@]2(C)CC3)ccc1OCc1cn(-c2ccc(Cl)cc2Cl)nn1` (stereo not given in full): the growth was 99% in test [1]; 94.8% in test [2]; 94.1% in test [3]; 105% in test [4]; 105% in test [5]; 116% in [6]. Moreover, the growth in test [7] is 88.9%; in [8], 93.1%; in [9] it was 107%; in test [10], 118%.
Turning to `COc1c2c(c(Br)c3c1C(CCc1ccccc1)N(C)CC3)OCO2` (stereo not given), the growth in test [1] is 16.4%; in [2] it was 51.7%; in [3] it was 38.5%; in test [4], 68.2%; in test [5], 23.5%; in [6], 22.6%. For the same molecule, the growth was 56.9% in [7], 45.9% in test [8], 47.6% in test [9] and 29.6% in [10].
In the case of `Cn1cc(-c2cc3nc(-c4cn(C)c5ncc(Br)cc45)cc(N)n3n2)c2cc(F)ccc21`, the growth was 15.2% in test [1]; 10.9% in [2]; 35.3% in test [3]; 15% in test [4]; 20.9% in [5]; -18.3% (active) in test [6]. The growth was 2.15% (active) in [7], 0.571% (active) in test [8], -5.13% (active) in test [9] and 51.6% in test [10].
For the molecule `Cc1ccc(C(C)C)cc1Oc1cccc(-c2c(-c3ccc(C(F)(F)F)cc3)ncn2C2CCNCC2)n1`, the growth in test [1] was -89% (active); in test [2], -78.4% (active); in [3] it was -98.4% (active); in test [4], -82.7% (active); in [5], -84.3% (active); in test [6], -85.8% (active). Further, the growth was -91.2% (active) in test [7], -86.8% (active) in test [8], -90.8% (active) in test [9] and -87.5% (active) in test [10].
On to `Cc1nn(-c2ccccc2)c2nc(C)n(C(=O)N/N=C/c3ccccc3)c(=O)c12`, for which the growth in [1] is 99.7%; in test [2] it was 87.5%; in test [3], 103%; in test [4] it was 102%; in [5], 106%; in test [6] it was 99.4%. In addition, the growth in [7] is 97.9%; in [8], 101%; in test [9], 97.1%; in test [10], 118%.
As for `COc1ccc(-c2cc(C(=O)Oc3ccc(C=O)cc3OC)nn2-c2ccc(S(C)(=O)=O)cc2)cc1`, the growth in [1] was 96%; in test [2], 104%; in [3] it was 106%; in test [4] it was 104%; in [5], 105%; in test [6], 110%. The growth in [7] is 68.3%; in test [8], 105%; in [9], 113%; in test [10], 133%.
Consider `CC(C)(C)OC(=O)N1CCC2(CC1)Oc1ccccc1[C@H]1CC(c3ccc(Br)cc3)=NN12`, for which the growth is 80.9% in test [1]; 79% in test [2]; 86.6% in test [3]; 77% in [4]; 66.6% in [5]; 67.5% in test [6]. Besides, the growth in test [7] was 74.4%; in test [8], 67.4%; in [9] it was 76.8%; in [10] it was 101%.
`CCCCC[C@@H]1C/C=C(\C)[C@@H](O)C(C)(C)C(=O)[C@@H](C)/C=C(\C)[C@@H]2C[C@H](O)C[C@](O)(CC(=O)O1)O2`: the growth is 31% in [1]; 14% in [2]; 82% in test [3]; 68.7% in [4]; 49.6% in test [5]; 60.4% in test [6]. The growth in test [7] was 12.5%; in test [8], 36.8%; in [9], 65.8%; in test [10] it was 37.6%.
